Data taken from PubChem BioAssay (NCI).
This is part of a sample that, as a whole, favours compounds with a hit. Of some 83,000 tested, about 20% had one in any assay.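 96-well plates, one dose, 48 hours. Percent growth reported; active if below 10.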 A number with no mark means an inactive call. Active and inactive are the calls of the source.

Tests used:
Experiment in all cases: NCI-60 one-dose screen, 48 h (100 = growth as untreated, 0 = no growth, -100 = all killed)
Details in all cases: 10 µM unless noted
DU-145 prostate = test system: DU-145 prostate
K-562 leukemia = test system: K-562 leukemia
MALME-3M melanoma = test system: MALME-3M melanoma
MDA-MB-231 breast = test system: MDA-MB-231 breast
SF-268 CNS = test system: SF-268 CNS
SF-295 CNS = test system: SF-295 CNS
SF-539 CNS = test system: SF-539 CNS
UACC-257 melanoma = test system: UACC-257 melanoma

Compound	growth (DU-145 prostate)	growth (K-562 leukemia)	growth (MALME-3M melanoma)	growth (MDA-MB-231 breast)	growth (SF-268 CNS)	growth (SF-295 CNS)	growth (SF-539 CNS)	growth (UACC-257 melanoma)
CCCCCc1ccc(S(=O)(=O)Nc2cccc(-c3csc(NC(=O)CCCCCN4CCN(C)CC4)n3)c2)cc1	63.5%	-35.7% (active)	-67.4% (active)	42.9%	67.5%	85.8%	63%	0.162% (active)
CC(=O)C1=C(C)NC(NN)=NC1c1cccc(Cl)c1 (centres undefined)	114%	100%	104%	96.6%	103%	104%	98.6%	113%
COc1ccc(/C=C(/C)c2ccc3ccc(OC)cc3[o+]2)c(O)c1	86.1%	31.9%	85.2%	72.7%	88.1%	94.2%	96.1%	89.7%
NC(N)=Nc1ccc(Oc2cccc(NC(N)=Nc3ccc(I)cc3F)c2)cn1	88.3%	46.1%	75.5%	62.8%	36.3%	47.3%	60.3%	75.6%
C#CCOc1ccc(/C=N\Nc2nc(-c3ccc(C)cc3)cs2)cc1OC	85.3%	69.6%	116%	88.6%	102%	92.4%	96.4%	93.3%
C=CCN(C)S(=O)(=O)/N=C1\NC(=O)NC1=C(Cl)Cl	72.8%	-3.52% (active)	-69.4% (active)	-25.5% (active)	32.2%	102%	-23.6% (active)	57.4%
O=C(CNc1nc(-c2cccc([N+](=O)[O-])c2)cs1)Nc1cccc([N+](=O)[O-])c1	-6.15% (active)	8.33% (active)	-70.8% (active)	-28.8% (active)	-4.97% (active)	0.245% (active)	-29.6% (active)	-13% (active)
COc1ccc(/C=N/NC(=O)c2cn(C3CC3)c3c(OC)c(N4CC5CCCNC5C4)c(F)cc3c2=O)cc1 (centres undefined)	93.6%	7.92% (active)	90.4%	81.1%	83.6%	103%	35.5%	106%
